Several values for one entry are separate records, joined by “and”; a condition that tells them apart may be missing. Identical values can stand only once. Compounds without any hit were thinned out: in the full panel of roughly 83,000, 20% have a hit.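 Activity criterion: percent growth below 10, measured after cells in 96-well plates were exposed to a single compound concentration for 48 hours.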 Activity calls are given as the source filed them.

The test system of one assay is SN12C renal. The assay can be described thus: NCI-60 one-dose screen, 48 h (100 = growth as untreated, 0 = no growth, -100 = all killed). Particulars: 10 µM unless noted.
Turning to `CN1CCN(Cc2ccc(NC(=O)c3cncc(C#Cc4cnc5ccc(NCCO)nn45)c3)cc2C(F)(F)F)CC1`, the growth is 1.09% (active).

Take `C#CCOc1cccc(/C(N)=N/C(N)=N/c2nc3ccccc3s2)c1`: the growth is 66% (inactive).

On to `NC(N)=NS(=O)(=O)c1ccc(N=Nc2c(N)nn(-c3ccc([N+](=O)[O-])cc3[N+](=O)[O-])c2N)cc1`, for which the growth is 101% (inactive).

`N#Cc1c(-c2cccs2)cc(-c2cnccn2)nc1SCC(=O)N/N=C/c1cccs1`: the growth was 52.1% (inactive).

For `COc1cc(C(=O)c2cc(C(C)=O)c3ccc(C)cn23)cc(OC)c1OC`, the growth is 42.4% (inactive).

As for `Brc1ccc(-c2cc(-c3ccc4c(c3)OCCO4)n[nH]2)s1`, the growth is 54.3% (inactive).

Another assay deals with UO-31 renal. The assay is described as above. Conditions: 10 µM unless noted.
For `N#Cc1nc(-c2ccccc2)oc1N1CCC(C2(C(F)(F)F)N=N2)CC1`, the growth is 82% (inactive).

Turning to `CNC(=O)c1cc(N2CCc3cc(NC(=O)Nc4ccc(N5CCOCC5)c(C(F)(F)F)c4)ccc32)ccn1`, the growth was 16.9% (inactive).

Regarding `O=C(CCCCCCNC(=O)C(O)(O)C(F)(F)F)Nc1ccc(Br)cc1`, the growth is -2.06% (active).

Consider `Cc1csc(/N=C(N)/N=C(\N)c2cccnc2)n1`, for which the growth was 77.7% (inactive).

As to `C=C1CCc2nc(SCC(=O)O)ccc2N1`, the growth is 91.1% (inactive).

As for `CCCCOc1ccc(S(=O)(=O)N2CCN(c3nc(C)cc(N4CCOCC4)n3)CC2)cc1`, the growth is 17.4% (inactive).

In the case of `CCn1c2ccc(/C=N/N(C)S(=O)(=O)CCN(C)C)cc2c2cc(/C=N/N(C)S(=O)(=O)CCN(C)C)ccc21`, the growth is 47.5% (inactive).

In the case of `NCCNC(=O)c1cccc(COc2ccccc2NC(=O)c2cc(Br)c(Br)[nH]2)c1`, the growth was 90% (inactive).

Turning to `CNC(=O)Nc1ccc(Nc2cc(-c3ccc(-n4cccn4)cc3)[nH]n2)c(C)c1`, the growth was 85.4% (inactive).

Consider `CCN(CC)c1ccc(/C=N/NC(=O)c2ccc(S(N)(=O)=O)cc2)c(O)c1`, for which the growth was 7.5% (active).

Take `COc1cc(-c2nc(-c3ccccc3)[nH]c2-c2ccnc(NCCCNS(=O)(=O)c3cccc(F)c3)n2)ccc1F`: the growth is 89.2% (inactive).

Take `C/C=C/CC(C)C(O)[C@H](NC(=O)[C@@H]1CCCN1C(=O)[C@](C)(CC)NC(=O)CCCCCCCCC)C(=O)N[C@@](C)(CC)C(=O)N[C@@H](CCC(N)=O)C(=O)N[C@H](CCC(N)=O)C(=O)NC(C)(C)C(=O)NC(C)(C)C(=O)N[C@@H](CCC(N)=O)C(=O)N[C@H](CC(C)C)C(=O)N[C@H](CO)CC(C)C` (stereo not given in full): the growth is 55.2% (inactive) and -79.7% (active).

For the molecule `O=S(=O)(NCCCNc1nccc(-c2[nH]c(-c3ccccc3)nc2-c2ccc(F)c(O)c2)n1)c1ccc(C(F)(F)F)cc1`, the growth is 91.4% (inactive).

For the molecule `N#Cc1c(-c2cccs2)c(C#N)c(=O)n(Cc2nc3ccccc3[nH]2)c1N`, the growth is 60% (inactive).

For `Cc1ccc2c(n1)C(=O)C(Cl)=C(Nc1ccccc1C(=O)OC(C)(C)C)C2=O`, the growth is -62.7% (active).

Turning to `Brc1cccc(-c2cc(-c3ccc4c(c3)OC=CO4)[nH]n2)c1`, the growth is 50.4% (inactive).

For `CN1CCN(CCCCCC(=O)Nc2nc(-c3cccc(NS(=O)(=O)c4cccc5c(N(C)C)cccc45)c3)cs2)CC1`, the growth is 75.1% (inactive).

For the molecule `O=C(CSc1nnc(-c2ccc(Cl)cc2)n1-c1ccccc1)Nc1ccc(Cl)cc1`, the growth was 12% (inactive).

Consider `NC1[C@H]2CN(c3cnc(C(=O)Nc4cc(F)cc5cccnc45)cn3)C[C@@H]12` (stereo not given in full), for which the growth is 44.6% (inactive).

On to `CC1CCN(CC(=O)Nn2c(COc3ccccc3)nc3ccccc3c2=O)CC1`, for which the growth is 70.7% (inactive).

For the molecule `CCCCSC1=C(Cl)CN(c2ccccc2)C1=O`, the growth was 92.2% (inactive).

In the case of `CC1=Cc2ccccc2OC12C=Cc1ccccc1O2` (stereo not given), the growth was 69% (inactive).

Turning to `Brc1ccc(-c2cc(-c3ccc4c(c3)OC=CO4)n[nH]2)s1`, the growth was 87.7% (inactive).

For `CC1=C(C)C(=O)C(Nc2cccc(C(=O)OC(C)(C)C)c2)=CC1=O`, the growth was 66.4% (inactive).

For the molecule `CCCC/C(=C\c1ccc(O)c(O)c1)C(=O)NC(Cc1ccccc1)C(=O)C(=O)NCCc1ccc(OC)cc1` (stereo not given), the growth is 93.4% (inactive).

Regarding `CCN(CC)c1ccc(/C=N/NC(=O)c2ccc(NS(C)(=O)=O)cc2)c(O)c1`, the growth was 13.1% (inactive).

Take `O=C(/C=C/C=C/c1csc(Br)n1)NO`: the growth was 71.9% (inactive).

With `O=C(CCCCCCNC(=O)C(O)(O)C(F)(F)F)Nc1ncc(-c2ccc(Br)cc2)s1`, the growth was -26.1% (active).

Take `Cc1cc(C)cc(NC2=C(Cl)C(=O)c3nc(C)ccc3C2=O)c1`: the growth is 0.909% (active).

These data come from PubChem BioAssay (NCI).
